# “And” between values parts separate entries of the source, which are not always exact repeats. Equal values may be shown once. Records with an inconclusive call do not appear. The source made the active and inactive calls. Calls follow the shape of the dose curve; as a rule, active = well fitted inhibition curve with a large enough effect; inconclusive = small, poorly fitted or top-dose-only effect; inactive = flat fitted curve, though single readings scatter.
# Assay: Drug repurposing screens with cells derived from glioblastoma tumor samples (AID 1345199); also: nearly all actives have a fitted effect of over 40% in size
# Conditions: GBM patient neurospheres viability, ATP luminescence, 48 h; at 46 µM (top of the series); tumour line A
# Procedure, shortened: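 Primary testing used CD133+ neurospheres from four GBM patients, seven concentrations, 48 h exposure and ATP-based viability; confirmation added three slower-growing patient lines.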
# % is scaled to controls: 0 for no effect and ±100 for the full control effect.
row,SMILES,"activity, negative = cell killing"
1,O=P(O)(O)OCC(O)CO (configuration not stated),-22.7% (inactive)
2,CCOC(=O)NNc1ccc(N(CC)CC(C)O)nn1 (configuration not stated),-25.2% (inactive)
3,CC(=O)OCC[N+](C)(C)C,-13.5% (inactive)
4,Nc1c[n+](N2CCOCC2)no1,-15.9% (inactive)
5,O=C1CC[C@H](C(=O)N2CCCCC2)N1,-19.7% (inactive)
6,COc1ccccc1OCC1CNC(=O)O1 (configuration not stated),-28.8% (inactive)
7,O=C(Oc1ccccc1)c1ccccc1O,-25.7% (inactive)
8,CC(C(=O)O)c1ccc(/C=C2\CCCCC2=O)cc1 (configuration not stated),-27.9% (inactive)
9,Cc1nc([N+](=O)[O-])cn1-c1ccc([N+](=O)[O-])cc1,-16.5% (inactive)
10,CC(COc1ccccc1)NN (configuration not stated),-26.7% (inactive)
11,C1N2CN3CN1CN(C2)C3,-29.1% (inactive)
12,O=C(CCCCCCCCC#CI)Oc1ccccc1,-21.9% (inactive)
13,O=C(c1ccccc1)c1ccccc1,-8.04% (inactive)
14,CC(=O)OCC(=O)[C@@]1(O)[C@H](OC(C)=O)C[C@H]2[C@@H]3CCC4=CC(=O)C=C[C@]4(C)[C@@]3(F)[C@@H](O)C[C@@]21C,-9.78% (inactive)
15,CC1c2ccccc2CN1NC(=O)c1ccc(Cl)c(S(N)(=O)=O)c1 (configuration not stated),-22.8% (inactive)
16,CC(C)(C)C(=O)OCOC(=O)C1N2C(=O)CC2S(=O)(=O)C1(C)C (configuration not stated),-19.2% (inactive)
17,CO/N=C(/C(=O)N[C@@H]1C(=O)N2C(C(=O)O)=C(Cn3nnc(C)n3)CS[C@H]12)c1csc(N)n1,-14.3% (inactive)
18,CCOc1ccc(NS(=O)(=O)c2ccc(N)cc2)nn1,-27.9% (inactive)
19,Cc1ccc(O)cc1,-10.9% (inactive)
20,CO/N=C(/C(=O)N[C@@H]1C(=O)N2C(C(=O)OCOC(=O)C(C)(C)C)=C(C)CS[C@H]12)c1csc(N)n1,-24.5% (inactive)
21,OCc1cccnc1,-22% (inactive)
22,CC(C)(C)c1nnc(NS(=O)(=O)c2ccccc2)s1,-25.7% (inactive)
23,N[C@@H](Cc1cc(I)c(O)c(I)c1)C(=O)O,14.8% (inactive)
24,CC1CN(c2cc3c(cc2F)c(=O)c(C(=O)O)cn3-c2ccc(F)cc2F)CCN1 (configuration not stated),-6.24% (inactive)
25,CCC(C(=O)NC(=O)NC(C)=O)c1ccccc1 (configuration not stated),-27.9% (inactive)

# Same assay, conditions: GBM patient neurospheres viability, ATP luminescence, 48 h; at 46.1 µM (top of the series); tumour line C
row,SMILES,"activity, negative = cell killing"
1,O=C(OCC(COC(=O)c1cccnc1)(COC(=O)c1cccnc1)COC(=O)c1cccnc1)c1cccnc1,-10.2% (inactive)
2,O=P(O)(O)OCC(O)CO (configuration not stated),-0.918% (inactive)
3,CCOC(=O)NNc1ccc(N(CC)CC(C)O)nn1 (configuration not stated),10.8% (inactive)
4,CCNC(=O)NCCCOc1cccc(CN2CCCCC2)c1,-25.1% (inactive)
5,CC(=O)OCC[N+](C)(C)C,18% (inactive)
6,Nc1c[n+](N2CCOCC2)no1,-4.45% (inactive)
7,O=C1CC[C@H](C(=O)N2CCCCC2)N1,1.57% (inactive)
8,COc1ccccc1OCC1CNC(=O)O1 (configuration not stated),4.79% (inactive)
9,O=C(Oc1ccccc1)c1ccccc1O,-8.91% (inactive)
10,CC(C(=O)O)c1ccc(/C=C2\CCCCC2=O)cc1 (configuration not stated),3.8% (inactive)
11,Cc1nc([N+](=O)[O-])cn1-c1ccc([N+](=O)[O-])cc1,4.99% (inactive)
12,CC(COc1ccccc1)NN (configuration not stated),4.61% (inactive)
13,C1N2CN3CN1CN(C2)C3,5.12% (inactive)
14,O=C(CCCCCCCCC#CI)Oc1ccccc1,-10.1% (inactive)
15,O=C(c1ccccc1)c1ccccc1,-0.361% (inactive)
16,CC(=O)OCC(=O)[C@@]1(O)[C@H](OC(C)=O)C[C@H]2[C@@H]3CCC4=CC(=O)C=C[C@]4(C)[C@@]3(F)[C@@H](O)C[C@@]21C,-2.85% (inactive)

row,SMILES,"activity, negative = cell killing"
1,CC1c2ccccc2CN1NC(=O)c1ccc(Cl)c(S(N)(=O)=O)c1 (configuration not stated),-11.2% (inactive)
2,CC(C)(C)C(=O)OCOC(=O)C1N2C(=O)CC2S(=O)(=O)C1(C)C (configuration not stated),-11.5% (inactive)
3,CO/N=C(/C(=O)N[C@@H]1C(=O)N2C(C(=O)O)=C(Cn3nnc(C)n3)CS[C@H]12)c1csc(N)n1,9.89% (inactive)
4,CCOc1ccc(NS(=O)(=O)c2ccc(N)cc2)nn1,9.99% (inactive)
5,Cc1ccc(O)cc1,8.95% (inactive) and -5.08% (inactive)
6,C[N+]1(CC2COC(c3ccccc3)(c3ccccc3)O2)CCCCC1 (configuration not stated),-16.6% (inactive)
7,CC(C)(C)C(O)/C=C/c1ccc2c(c1)OCO2 (configuration not stated),10.3% (inactive)
8,CO/N=C(/C(=O)N[C@@H]1C(=O)N2C(C(=O)OCOC(=O)C(C)(C)C)=C(C)CS[C@H]12)c1csc(N)n1,0.657% (inactive)
9,CC(C)=CCC/C(C)=C/CC/C(C)=C/CCC(=O)OC/C=C(\C)CCC=C(C)C,-6.49% (inactive)
10,CCOC(=O)Cn1cccc1-c1nc(-c2ccc(OC)cc2)c(-c2ccc(OC)cc2)s1,-5.22% (inactive)
11,OCc1cccnc1,-5.89% (inactive)
12,CC(C)(C)c1nnc(NS(=O)(=O)c2ccccc2)s1,-15.6% (inactive)
13,O=C(O)CCCC[C@@H]1SC[C@@H]2NC(=O)N[C@@H]21,-26% (inactive)
14,N[C@@H](Cc1cc(I)c(O)c(I)c1)C(=O)O,3.63% (inactive)
15,CC1CN(c2cc3c(cc2F)c(=O)c(C(=O)O)cn3-c2ccc(F)cc2F)CCN1 (configuration not stated),-10.7% (inactive)
16,CCC(C(=O)NC(=O)NC(C)=O)c1ccccc1 (configuration not stated),-4.25% (inactive)

# Source: PubChem BioAssay (NCATS)
